Shown are actives, neighbours in structure and some others; about 3% of the full set was active somewhere.
ABHD5 PLIN5 PPI: inhibitors of human ABHD5-perilipin-5 interaction; Q00G26+Q8WTS1; Split G. princeps luciferase complementation, luminescence, 4 h; inhibition, % at 4 µM; 360,000 tested, 0.78% active;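 active = inhibition above the mean inhibition across every tested compound plus 3 SD, cut at about 22% in these data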;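 note: 0% = DMSO only wells and the 100% control is not disclosed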
Target sequence (Q00G26 whole entry, looked up): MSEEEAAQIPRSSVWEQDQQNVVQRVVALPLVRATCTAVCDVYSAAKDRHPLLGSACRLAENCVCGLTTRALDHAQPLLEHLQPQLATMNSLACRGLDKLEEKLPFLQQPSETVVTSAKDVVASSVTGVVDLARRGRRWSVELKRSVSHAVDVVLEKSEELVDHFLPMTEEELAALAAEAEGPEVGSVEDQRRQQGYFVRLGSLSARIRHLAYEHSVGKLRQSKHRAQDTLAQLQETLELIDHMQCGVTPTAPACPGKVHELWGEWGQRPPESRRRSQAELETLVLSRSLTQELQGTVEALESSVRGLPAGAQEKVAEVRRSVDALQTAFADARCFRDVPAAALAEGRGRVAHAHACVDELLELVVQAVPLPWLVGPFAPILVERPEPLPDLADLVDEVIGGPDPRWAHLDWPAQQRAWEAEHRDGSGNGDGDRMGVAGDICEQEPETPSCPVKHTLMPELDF
Target sequence (Q8WTS1 whole entry, looked up): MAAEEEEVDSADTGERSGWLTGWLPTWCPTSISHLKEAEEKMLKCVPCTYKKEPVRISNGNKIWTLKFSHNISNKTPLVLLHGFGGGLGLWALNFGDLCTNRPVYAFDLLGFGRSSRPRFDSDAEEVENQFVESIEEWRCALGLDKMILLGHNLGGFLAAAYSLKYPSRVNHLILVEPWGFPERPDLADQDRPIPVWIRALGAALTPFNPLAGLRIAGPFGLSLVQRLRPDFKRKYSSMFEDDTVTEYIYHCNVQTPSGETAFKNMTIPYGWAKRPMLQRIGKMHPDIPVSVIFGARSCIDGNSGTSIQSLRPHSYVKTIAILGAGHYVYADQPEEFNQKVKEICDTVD
Peg3 prom inh-1: Peg3 promoter activity inhibition. HeLa PEG-Prom luciferase reporter, luminescence, overnight. inhibition, % at 20 µM. 360,000 tested, 1.7% active;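 active = inhibition of at least 50% at 20 µM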
HIF-2a block: blocks HIF-2a reporter activity. 786-0 RCC cells HIF-2a reporter, luciferase luminescence, overnight. inhibition, % at 18.8 µM. 360,000 tested, 0.72% active;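 active = inhibition of the luminescence signal of 40% or more relative to plate controls, in a single-dose primary screen at 18.75 µM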
CF NFkB inh: blocks PAF-induced NF-kB reporter in cystic fibrosis cells; KKLEB NF-kB-GFP reporter, GFP fluorescence overnight; inhibition, % at 5 µM; 360,000 tested, 0.86% active;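 active = at least 50% inhibition at 5 µM, scaled per plate between neutral and stimulator controls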;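 note: PAF is a Pseudomonas aeruginosa culture filtrate used as stimulus; plate controls were PAF-stimulated DMSO wells for no effect and unstimulated DMSO wells for full effect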
MITF TRPM1 inh: reduces MITF-dependent TRPM1 promoter luciferase signal; SK-MEL-5 TRPM1 promoter luciferase, 24 h; inhibition, % at 12.5 µM; 330,000 tested, 0.83% active;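 active = mean inhibition across replicates of 60% or more, whatever share of single replicates reaches that level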
KKLEB tox: counter-screen for CF NF-kB inhibitors: cytotoxicity. KKLEB CF airway cells viability, ATPlite luminescence, overnight; stronger effect = lower value; cells stimulated with P. aeruginosa culture filtrate. activity change (cytotoxicity), % at 5 µM. 360,000 tested, 0.36% active;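 active = corrected activity change at or below -50% at 5 µM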
Peg3 prom inh-2: confirmation of Peg3 promoter inhibitors. 1,300 tested, 84% active. shares compounds with Peg3 prom inh-1. HeLa PEG-Prom luciferase reporter, luminescence, overnight. inhibition, % at 20 µM;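 active = at 20 µM dose, 40% or more inhibition averaged across four replicates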
* = called active by the depositor.

How did CC12CC[C@H]3[C@@H](CCC4(O)C[C@H](O)CCC34/C=N/NC(=O)c3ccc(O)cc3)C1(O)CCC2C1=CC(=O)OC1 (stereo not given in full) do in these assays?
ABHD5 PLIN5 PPI: 3; Peg3 prom inh-1: 0; HIF-2a block: 12; CF NFkB inh: 5; MITF TRPM1 inh: -12; KKLEB tox: 4

Results for COc1cc(C=C2C(=O)NC(=O)NC2=O)ccc1OCc1ccc([N+](=O)[O-])cc1 ?
ABHD5 PLIN5 PPI: 9; Peg3 prom inh-1: -248; HIF-2a block: -203; CF NFkB inh: -24; MITF TRPM1 inh: -67; KKLEB tox: -2

What do the screens show for `Cc1cc(C)cc(N2C(=O)NC(=O)/C(=C\c3cccn3-c3ccc(Cl)cc3)C2=O)c1`?
ABHD5 PLIN5 PPI: -3; Peg3 prom inh-1: 104*; HIF-2a block: 15; CF NFkB inh: 20; MITF TRPM1 inh: 51; KKLEB tox: 4; Peg3 prom inh-2: 56*

What do the screens show for `Cc1[nH]c2ccc(OC(F)(F)F)cc2c1CCNCc1cccc([N+](=O)[O-])c1`?
ABHD5 PLIN5 PPI: 8; Peg3 prom inh-1: 82*; HIF-2a block: -26; CF NFkB inh: 13; MITF TRPM1 inh: -13; KKLEB tox: -14; Peg3 prom inh-2: 58*

What do the screens show for `Cc1ccc(C)c(NP(=O)(Oc2ccccc2)Oc2ccccc2)c1`?
ABHD5 PLIN5 PPI: -9; Peg3 prom inh-1: 63*; HIF-2a block: 10; CF NFkB inh: 97*; MITF TRPM1 inh: -10; KKLEB tox: -67*; Peg3 prom inh-2: 67*

How did CCOC(=O)[C@]12Cc3cc(C)ccc3[C@H]1N(Cc1ccccc1)C(=O)c1ccccc12 do in these assays?
ABHD5 PLIN5 PPI: -2; Peg3 prom inh-1: 65*; HIF-2a block: 17; CF NFkB inh: -24; MITF TRPM1 inh: -1; KKLEB tox: 15; Peg3 prom inh-2: 34

What do the screens show for `O=[N+]([O-])c1ccc(NC2CCN(Cc3ccccc3)CC2)c2ccncc12`?
ABHD5 PLIN5 PPI: -5; Peg3 prom inh-1: 67*; HIF-2a block: 29; CF NFkB inh: -18; MITF TRPM1 inh: 18; KKLEB tox: -8; Peg3 prom inh-2: 78*

How did CC[C@@H](O)C[C@H]1CCC[C@@]2(C[C@@H]3OC(=O)/C=C/[C@@](C)(O)[C@@H](O)[C@H](C)[C@@H](O)[C@H](OC4CCC(N(C)C)C(C)O4)[C@@H](O)[C@](C)(O)CCCCC/C=C/[C@@H]4CC(C)(C)O[C@@]4(O)C[C@H](O2)[C@H]3C)O1 (stereo not given in full) do in these assays?
ABHD5 PLIN5 PPI: 3; Peg3 prom inh-1: 89*; HIF-2a block: -15; CF NFkB inh: 28; MITF TRPM1 inh: 76*; KKLEB tox: 8; Peg3 prom inh-2: 93*

How did O=C1NC(=O)C2(CCN(c3ccccc3)CC2)C(=O)N1 do in these assays?
ABHD5 PLIN5 PPI: 5; Peg3 prom inh-1: -10; HIF-2a block: 14; CF NFkB inh: 23; MITF TRPM1 inh: -8; KKLEB tox: -17

Results for CC12C=CC(=O)C=C1CC(O)C1C2CCC2(C)C1CCC2(C)O (stereo not given) ?
ABHD5 PLIN5 PPI: -1; Peg3 prom inh-1: -6; HIF-2a block: 2; CF NFkB inh: -8; MITF TRPM1 inh: 9; KKLEB tox: 2

What do the screens show for `CN1C(=O)NC(=O)C(N=Nc2ccc(Cl)cc2)C1=O` (stereo not given)?
ABHD5 PLIN5 PPI: -2; Peg3 prom inh-1: -182; HIF-2a block: -243; CF NFkB inh: 6; MITF TRPM1 inh: -9; KKLEB tox: 0

What do the screens show for `COc1cccc(C(c2nnnn2-c2c(C)cccc2C)N2CCC(n3c(=O)[nH]c4ccccc43)CC2)c1OC` (stereo not given)?
ABHD5 PLIN5 PPI: 12; Peg3 prom inh-1: 58*; HIF-2a block: -4; CF NFkB inh: 20; KKLEB tox: -6; Peg3 prom inh-2: 42*

What do the screens show for `COc1cc2nc(CN3CC=C(c4ccccc4)CC3)[nH]c(=O)c2cc1OC`?
ABHD5 PLIN5 PPI: 6; Peg3 prom inh-1: 102*; HIF-2a block: -210; CF NFkB inh: 69*; MITF TRPM1 inh: 1; KKLEB tox: -7; Peg3 prom inh-2: 94*

How did COc1ccc(CN2C(=O)NC(=O)/C(=C\c3cc(OC)c(OC)c(OC)c3)C2=O)cc1 do in these assays?
ABHD5 PLIN5 PPI: 11; Peg3 prom inh-1: 4; HIF-2a block: 6; CF NFkB inh: -3; MITF TRPM1 inh: 3; KKLEB tox: 2

Results for Cc1cc(-c2ccccc2)cc(-c2ccccc2)[n+]1CCc1ccccc1 ?
ABHD5 PLIN5 PPI: 3; Peg3 prom inh-1: -36; HIF-2a block: -30; CF NFkB inh: -13; MITF TRPM1 inh: 65*; KKLEB tox: 4

Results for N#Cc1ccc(Cn2cc(C=O)c3ccccc32)cc1 ?
ABHD5 PLIN5 PPI: -8; Peg3 prom inh-1: 74*; HIF-2a block: 5; CF NFkB inh: 7; MITF TRPM1 inh: -86; KKLEB tox: -1; Peg3 prom inh-2: 61*

Results for CC12Cc3cn[nH]c3C=C1CCC1C2CCC2(C)C1CCC2(C)O (stereo not given) ?
ABHD5 PLIN5 PPI: -3; Peg3 prom inh-1: 21; HIF-2a block: 21; CF NFkB inh: 33; MITF TRPM1 inh: 17; KKLEB tox: -23

Results for O=C1c2ccccc2-n2nnc(-c3ccccc3)c2C2c3cc(Br)ccc3CCN12 (stereo not given) ?
ABHD5 PLIN5 PPI: -1; Peg3 prom inh-1: 5; HIF-2a block: 11; CF NFkB inh: -32; KKLEB tox: 11

What do the screens show for `O=C1NCN(c2ccccc2)C12CCN(C(c1cc3ccccc3o1)c1nnnn1C1CCCCC1)CC2` (stereo not given)?
ABHD5 PLIN5 PPI: 0; Peg3 prom inh-1: 19; HIF-2a block: -23; CF NFkB inh: 47; KKLEB tox: -24

Results for c1cc2c(cc1NC1=NCCO1)CCCC2 ?
ABHD5 PLIN5 PPI: 0; Peg3 prom inh-1: -72; HIF-2a block: -12; CF NFkB inh: -10; MITF TRPM1 inh: -5; KKLEB tox: 15

How did Cc1ccc(-c2cc(-c3ccccc3)cc(-c3ccccc3)[n+]2-c2ccccc2C(=O)O)cc1 do in these assays?
ABHD5 PLIN5 PPI: 6; Peg3 prom inh-1: 6; HIF-2a block: -11; CF NFkB inh: -16; MITF TRPM1 inh: 46; KKLEB tox: -9

What do the screens show for `COc1ccc(S(=O)(=O)N2Cc3cnnn3-c3ccccc3C2C#N)cc1` (stereo not given)?
ABHD5 PLIN5 PPI: 1; Peg3 prom inh-1: 5; HIF-2a block: 2; CF NFkB inh: 5; MITF TRPM1 inh: 0; KKLEB tox: -4

What do the screens show for `CCOC(=O)c1c(-n2c(C)cc(C=C3C(=O)NC(=S)NC3=O)c2C)sc2c1CCCC2`?
ABHD5 PLIN5 PPI: -15; Peg3 prom inh-1: 109*; HIF-2a block: 77*; CF NFkB inh: 34; MITF TRPM1 inh: 64*; KKLEB tox: 5; Peg3 prom inh-2: 62*

What do the screens show for `Cc1cccc(Cn2cc(C=O)c3ccccc32)c1`?
ABHD5 PLIN5 PPI: -5; Peg3 prom inh-1: 69*; HIF-2a block: 11; CF NFkB inh: 7; MITF TRPM1 inh: 23; KKLEB tox: 2

What do the screens show for `O=C(NCC1=C(c2ccc3ccccc3c2)C[C@@H]2CC[C@H]1N2Cc1ccco1)c1nccs1`?
ABHD5 PLIN5 PPI: -2; Peg3 prom inh-1: -22; HIF-2a block: -2; CF NFkB inh: 9; KKLEB tox: 0
